# Data as given in ChEMBL document CHEMBL3988442, “University of Dundee, Small-Polar-MMV Screening Library” (2021).
# Out of some 48,000 compounds screened, about 13,000 (27%) showed an effect of 50% or more. The list shows a part of the results.
# Tested on: Wolbachia pipientis
# Test: Anti-Wolbachia Cell-Based Screen
# Type: functional
# Set-up: scale not given: in the data most compounds retested in dose-response had high values
# Details: 5 µM
row,SMILES,Percent Effect [%]
1,CCc1cnc(N)nc1NCCn1cc(Cl)cn1,-1.568
2,O=C(NCc1csc(Br)c1)c1ccc(=O)[nH]n1,9.228
3,CCn1cc(S(=O)(=O)N2CCC3(CCCN(CC4CCC4)C3=O)C2)cn1 (stereo not given),-1.219
4,CN1CC(NC(=O)Cc2csc(C(C)(C)C)n2)CCC1=O (stereo not given),-3.161
5,CC(C)(C)NC(=O)[C@@H]1CNC[C@]12Cc1ccccc1C(=O)N2,114.2
6,CC(C)CN(c1cn[nH]c1)S(=O)(=O)c1cccc(C#N)c1,-11.66
7,CCOCCNC(=O)Nc1cccc(-c2nccn2C)c1,-19.42
8,CCOC(=O)N1CC(C)=C(C)CN1C(=O)Nc1ccc(Cl)c(Cl)c1,122.4
9,Cc1noc([C@@H]2C[C@H](NC(=O)NC3CCCCC3)CN2C)n1,-10.92
10,Cn1cccc1C(=O)NCc1cnc2n1CCN(CC1CCOCC1)C2.O=C(O)C(F)(F)F,19.82
11,CC(NC(=O)N1CCC(n2cncn2)CC1)c1ccc(F)cc1F (stereo not given),-3.93
12,Cc1noc(C)c1CN1CCN(c2ccnc(-c3ccccc3)n2)CC1,94.83
13,Fc1cccc2c1CCC2NCc1cnc(N2CCOCC2)nc1 (stereo not given),3.105
14,CC(C)Oc1cc(N2CCCC(O)C2)nc(N)n1 (stereo not given),-24.67
15,C[S+]([O-])CCNC(=O)Nc1cc(F)ccc1-n1cccn1 (stereo not given),-7.044
16,O=C(NCCNc1ncccn1)N1CCc2ccccc2C1,8.02
17,CN1CC2(CCN(C(=O)CCCOCc3ccccc3)C2)OC1=O (stereo not given),107.9
18,CCc1nccn1C1CCCN(C(=O)c2ccn(-c3ccccc3)n2)C1 (stereo not given),-25.66
19,O=C1c2cc(Br)cc(Br)c2OCC1(CN1CCCC1)CN1CCCC1,108.8
20,Cn1nc(C2CCCNC2)c2c(C(=O)NC3CC3)cc(C3CC3)nc21 (stereo not given),121.4
21,Cc1cc(=O)[nH]c(-n2nc(C)c(CCC(=O)Nc3nc(C)cs3)c2C)n1,139.8
22,O=C(O)C(F)(F)F.O=C(O)C(F)(F)F.O=c1ccc2c(n1Cc1cccnc1)CCN(C1CCOC1)CC2 (stereo not given),2.129
23,O=C(Nc1ccccc1)c1ccc(NCc2ccccc2CO)nn1,-18.51
24,Cc1nc(CCC(N)=O)cc(C2CCCN2S(C)(=O)=O)n1 (stereo not given),118
25,CCCc1noc(C(C)N2CCN(CCn3ccccc3=O)CC2)n1 (stereo not given),-12.82

row,SMILES,Percent Effect [%]
1,CS(=O)(=O)NCc1cc2n(n1)CCCN(Cc1nc3ccccc3[nH]1)C2,2.68
2,CNC(=O)C(C)(C)N1CCC[C@H]1C(=O)NCC1CC1,11.03
3,c1ccc2c(N3CCCC3Cn3cccn3)ncnc2c1 (stereo not given),-8.877
4,Cc1ccsc1[C@@H]1CCN(C(=O)CCCn2cncn2)C[C@H]1O,10.3
5,COCc1cn(C2CCN(CCC(C)c3ccccc3)CC2)nn1 (stereo not given),99.11
6,Cc1cc(C)n(C2CN(C(=O)Cn3c(C)cc(=O)c4ccccc43)C2)n1,17.29
7,CN(C)Cc1cn2c(n1)CN(CC1CCCC1)CC2.O=C(O)C(F)(F)F.O=C(O)C(F)(F)F,-16.91
8,NC(=O)COc1ccc(C2NC(=O)CN2Cc2ccc(Br)cc2)cc1 (stereo not given),110.3
9,COc1cc2nc(C)sc2cc1NC(=O)CN(C)C(C)C,-15.43
10,CCNC(=O)[C@@H]1C[C@@H](n2cc(CC3CCCCC3)nn2)CN1,1.299
11,Cc1ncccc1NC(=O)[C@@H]1CC[C@@H]2[C@@H](CCN2Cc2cnn(C)c2)O1.O=C(O)C(F)(F)F.O=C(O)C(F)(F)F.O=C(O)C(F)(F)F,-6.669
12,CCc1cnc(N2C[C@@H](NC(=O)c3cscn3)[C@H]3COC[C@H]32)nc1.O=C(O)C(F)(F)F,-6.299
13,CN1CCN(C2CCN(CC(=O)NCC(F)(F)F)CC2)C1=O,-4.835
14,COc1ccccc1OCC(=O)Nc1ncccc1OC(F)F,-1.305
15,CCN(C(c1cccnc1)c1ccc2c(c1)CCC2)S(C)(=O)=O (stereo not given),-0.855
16,CNC(=O)NC(=O)CN(CC(C)O)c1ccccc1 (stereo not given),1.255
17,Cc1nc(CNC(C)c2ccc(S(=O)(=O)N(C)C)cc2)no1 (stereo not given),-3.104
18,CC(C)N(C)CC(=O)NC1CCc2nccn2C1 (stereo not given),10.39
19,COCC(=O)N1CCCC(COc2ccccc2C)C1 (stereo not given),-17.48
20,Cc1cnn(CC2CCCN2C(=O)c2cc(C)no2)c1 (stereo not given),3.618
21,CC(C)Cc1nc(CN2CC(=O)N(C)c3ccccc3C2=O)no1,-12.92
22,CS(=O)(=O)CCC(=O)Nc1cc(Cl)c(Cl)cn1,-8.334
23,CCCc1cc(C(=O)N(CC)Cc2ccncc2)[nH]n1,-8.767
24,CCc1ccc(C(=O)N2CCC(O)(CN3CCOCC3)C(C)(C)C2)[nH]1 (stereo not given),-6.859
25,Cc1nc(CCC(N)=O)cc(C2CCCCN2S(C)(=O)=O)n1 (stereo not given),110.4

row,SMILES,Percent Effect [%]
1,CCn1cc(S(=O)(=O)Nc2ccc3[nH]c(C4CCC4)nc3c2)cn1,-33.9
2,Cc1ccc(-c2nc(CCNC(=O)NC3CCN(C)CC3)co2)cc1,-5.87
3,CN1CC(=O)N(c2ccccc2)CC12CCN(C(=O)c1cnccn1)C2.O=C(O)C(F)(F)F (stereo not given),102.5
4,CN(C)CC(=O)N1C[C@H]2CCC[C@@]2(COc2ccccn2)C1.O=C(O)C(F)(F)F,-2.413
5,COCCO[C@H]1COCCN(Cc2ccc(OC)cc2)C1,-5.552
6,COCc1cc(CNC(=O)c2cccc3c2OCC3)n[nH]1,-6.489
7,O=C1NCCN2CCN(C(=O)Nc3ccc(-c4ccccc4)cc3)CC12 (stereo not given),-8.363
8,CCc1nsc(NC2CCCn3nc(CC)nc32)n1 (stereo not given),0.3299
9,Cc1ccccc1C(C(=O)N1CCN(C(=O)c2ccc[nH]2)CC1)N(C)C (stereo not given),2.077
10,CC(C)n1cnnc1CN(C)CC1CCCNC1 (stereo not given),-3.149
11,Cn1cccc1C(=O)N1CCCn2nc(CCC(=O)NC3CC3)cc2C1,139.6
12,Cn1c(=O)n(C)c2nc(Cl)c(CC(=O)c3ccccc3)n2c1=O,119.1
13,O=C(NC1CC1)[C@H]1C[C@H]2OCC[C@H]2N(Cc2cccc3ccccc23)C1.O=C(O)C(F)(F)F,-4.229
14,Cc1nnc2n1CCN(C(=O)c1cc(C)n(-c3ccccn3)c1C)C2,-6.785
15,Cc1nc(CN2CCCN(CC(=O)N(C)CCC#N)CC2)no1,3.648
16,CCOCC1CN(C(=O)Cc2ccccn2)Cc2c1cnn2CC (stereo not given),-48.51
17,CNC(=O)[C@@H]1C[C@@H](NC(=O)c2ccc(OC)o2)CN1Cc1sccc1C,3.708
18,Cc1nc(N2CCN(C)CC2)ncc1C(=O)N1CCCCCC1,100.3
19,CC(C#N)NS(=O)(=O)c1ccc2c(c1)N(C)CCC2 (stereo not given),-3.388
20,O=C(Cn1cc(NC(=O)c2ccc(F)cc2F)cn1)NC1CCCC1,5.692
21,CC(C)(C)n1ncc(NCC(O)c2ccccc2)c(Cl)c1=O (stereo not given),108.9
22,Cc1noc(C(C)N2CCN(CCCN3CCCC3=O)CC2)n1 (stereo not given),8.407
23,O=C(C1CCOC1)N1CCC(OCc2ccccc2)CC1 (stereo not given),104.9
24,CCn1nc(CC(C)C)cc1C(=O)N1CCCOC(CN2CCCC2)C1 (stereo not given),12.35
25,COc1cc(CN(C)C(=O)Nc2cc(C)on2)ccc1SC,-6.064

row,SMILES,Percent Effect [%]
1,Cc1nnc(NCC2(c3ccccc3)CC2)c(C#N)c1C,14.48
2,CCOCC1CN(S(=O)(=O)N(C)C)Cc2cnn(C)c21.O=C(O)C(F)(F)F (stereo not given),-5.434
3,CN(C)CC(=O)N1CCOC2(CCCN(c3ncccc3F)C2)C1.O=C(O)C(F)(F)F.O=C(O)C(F)(F)F (stereo not given),6.33
4,CC(=O)N1CCCC(C(=O)N2Cc3nc(C)n(C)c(=O)c3C2)C1 (stereo not given),7.499
5,CCOc1ccccc1C(=O)N1CC(=O)N(C2CCC2)CC(O)C1 (stereo not given),90.13
6,O=C(NCC1CCOC1)Nc1ccc(OCC(F)(F)F)nc1 (stereo not given),-13.99
7,CCC(C)NC(=O)Cn1ccc2c(C)nn(CC)c2c1=O (stereo not given),121.4
8,Cc1ccccc1-c1cc(C(=O)NCCN2CCCS2(=O)=O)[nH]n1,-0.2577
9,Cn1cc(N2CCCC(NCc3cccc4c3OCCCO4)C2)cn1 (stereo not given),5.522
10,CN1CCN(Cc2cn3c(n2)CN(C(=O)c2ccco2)CC3)CC1,-12.05
11,O=C(NCc1ccc(-n2cncn2)nc1)N(CC1CCOC1)C1CC1 (stereo not given),4.835
12,Cc1cnc(N2C[C@@H]3CN(C4CCOC4)CCC[C@]3(C(=O)O)C2)nc1.O=C(O)C(F)(F)F (stereo not given in full),115.6
13,CCc1cnc(N)nc1NCCCn1nc(C)nc1C,4.841
14,O=C(c1ccccn1)N1CCc2c(nc(-c3ccncc3)[nH]c2=O)C1,-0.04653
15,Cc1cc(C(=O)NC2CCCOc3cc(Cl)ccc32)n(C)n1 (stereo not given),104.1
16,O=S(=O)(NCC1CCN(c2cnccn2)CC1)c1ccc(F)c(Cl)c1,114.1
17,Cc1noc(CN(C)c2nc(-c3ccco3)nc3c2CCN(C)CC3)n1,89.77
18,COCCN1C[C@H]2CN(C(=O)C3CC3)CCN2C1=O,0.212
19,COc1ccc(OC)c(CN(C)c2nc3c(cnn3C)c(=O)[nH]2)c1,-18.11
20,O=C(c1cn2cc(Cl)ccc2n1)N1CCC(CCn2cccn2)CC1,2.946
21,CC(COc1ccccc1)NCc1nc(-c2cccnc2)no1 (stereo not given),-6.485
22,O=C(NC1CCCCC1)N1C[C@@H]2OCCN(C(=O)c3ccco3)[C@@H]2C1,2.504
23,CC(C(=O)N1CCCN(c2ncccc2C#N)CC1)n1ccnc1 (stereo not given),9.037
24,O=C(O)c1ccnc(-c2ccnc(N3CCC4(CCO4)CC3)n2)c1,-4.14
25,CCc1n[nH]c(C2CN(C(=O)c3ccnc(C)n3)CCO2)n1 (stereo not given),98.73
